Source: PubChem BioAssay AID1220 (Sanford-Burnham Center for Chemical Genomics, 2008)
Among all 190,000 compounds or so, about 1,300 (0.68%) were called active. No stated cut-off is given here; in the data, active means inhibition above about 50%; inactive means the rest. The entries come from a sample that favours actives as a whole.

The compounds below were run against Mannose-6-phosphate isomerase (Homo sapiens) (UniProt P34949) (assay: human PMI inhibitors, high substrate, primary screen, biochemical, fluorescence intensity, high mannose 6-phosphate (AID 1220)). Settings: recombinant PMI enzyme, coupled fluorescence intensity; at 20 µM; hits give high values.
Sequence of Mannose-6-phosphate isomerase (Homo sapiens) (P34949 whole entry, looked up): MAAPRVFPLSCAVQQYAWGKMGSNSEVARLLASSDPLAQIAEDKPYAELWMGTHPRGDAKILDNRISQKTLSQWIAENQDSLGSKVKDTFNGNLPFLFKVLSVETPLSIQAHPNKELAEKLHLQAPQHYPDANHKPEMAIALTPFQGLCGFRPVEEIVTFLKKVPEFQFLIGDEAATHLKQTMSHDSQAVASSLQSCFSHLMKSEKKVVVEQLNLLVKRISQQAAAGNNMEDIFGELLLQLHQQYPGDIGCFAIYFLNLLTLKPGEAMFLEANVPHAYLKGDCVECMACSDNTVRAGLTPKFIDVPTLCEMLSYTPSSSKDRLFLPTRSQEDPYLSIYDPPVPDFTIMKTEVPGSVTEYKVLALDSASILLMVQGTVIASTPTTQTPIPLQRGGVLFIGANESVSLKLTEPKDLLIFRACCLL

inhibition, active:
CCOC(=O)c1ccc(NC(=O)Nc2ccc3c4c(cccc24)C(=O)N3CC)cc1 53.1%
Nc1ccc(O)cc1C(=O)OCC(=O)c1ccc(C2CCCCC2)cc1 60.3%
CCOc1ccc(N/C(C)=C\C(=O)c2ccc3c(c2)OCCO3)cc1 61.4%
Cc1cccc(NCC(=O)c2c(N)n(C)c(=O)n(C)c2=O)c1C 59%
COc1cc(OC)c([N+](=O)[O-])cc1/C=N/NC(=O)c1ccncc1 58.7%
COc1ccc2nc3ccccc3nc2c1NC(=O)c1ccccc1Cl 51.5%
COC(=O)c1c(-c2ccco2)csc1NC(=O)C1CC=CCC1C(=O)O (stereo not given) 59%
O=C1/C(=C/c2ccco2)SC(=S)N1C1CCS(=O)(=O)C1 (stereo not given) 54.7%
COc1ccc(S(=O)(=O)Nc2cc(Sc3ncn[nH]3)c(O)c3ccccc23)cc1 72.4%
COc1ccccc1/C=N/Nc1cc(N(C)C)nc(N(C)C)n1 63.4%
CC1(C)CC(=O)C(C=Nc2ccc(NC3=C(C#N)C(=O)CC(C)(C)C3)cc2)=C(O)C1 60.4%
CCOC(=O)c1nn(-c2ccc(C)cc2)c(=O)c2c(N)scc12 61.7%
CC(=O)Nc1cc(Cl)c(N=Cc2ccc(O)cc2O)cc1Cl 63.3%
Cc1cc2nc3c(=O)[nH]c(=O)[nH]c3nc2c([N+](=O)[O-])c1N 53.3%
CC(/C=N/NC(=O)CSc1nc2ccccc2n1C)=C\c1ccco1 58.6%
Oc1c(C2=NCCNC(C(F)(F)F)=C2)ccc2ccccc12 54.4%
NC(=O)NC(=O)CC1S/C(=N/N=C2\CSC(=O)N2)NC1=O (stereo not given) 50.5%
COc1ccc(OC)c(-c2csc(NC(=O)c3ccc(OCC4CCCO4)cc3)n2)c1 (stereo not given) 104%
Cc1ccc(-n2c(C)cc(C(=O)COc3cccnc3[N+](=O)[O-])c2C)cc1 54.5%

inhibition, inactive:
CC1CCC(C(C)C)C(OC(=O)COC(=O)c2ccc(N)cc2)C1 (stereo not given) 16.2%
O=C1c2ccccc2-c2nccnc21 6.6%
Cc1cccc(N=C2NN=C(c3c(C)[nH]c4ccccc34)CS2)c1 -7%
Cc1[nH][nH]c(=O)c1C(c1cc([N+](=O)[O-])ccc1O)c1c(C)[nH][nH]c1=O 31.8%
COc1ccc(CNC(=O)COC(=O)/C=C/c2ccco2)cc1 -4.8%
COc1ccc(OC)c(-c2nc3cc4ccccc4cc3nc2-c2ccccc2)c1 10.1%
COc1ccc(N(Cc2cc3cc(OC)ccc3[nH]c2=O)C(=O)C2CCCO2)cc1 (stereo not given) 7.7%
Cc1cc(NC(=O)NC2(C(F)(F)F)Oc3ccc(Cl)cc3O2)no1 (stereo not given) 12.7%
Cc1ccc(S(=O)(=O)/N=C2/C=C(C3C(=O)CC(C)(C)CC3=O)C(=O)c3ccccc32)cc1 -3.6%
O=C(Nc1ccc(NC(=O)C2CCCN2C(=O)OCc2ccccc2)cc1)c1ccco1 (stereo not given) -8.3%
O=C(NCc1cccnc1)c1ccc(COc2ccccc2Br)o1 11.6%
Cc1nn(-c2ccccn2)c2c1-c1nc(N)ncc1CC2 40.6%
CC(C)NC(=O)c1ccccc1NC(=O)Cc1ccc(Cl)cc1 -7.2%
c1ccc(N2CCN(c3nc4ccccc4n4cnnc34)CC2)cc1 10%
O=[N+]([O-])c1ccc(COc2cccc(CNc3ccc(Br)cc3)c2)cc1 19.9%
C=CCSc1nnc(NC(=O)c2cn(CC)c3nc(C)ccc3c2=O)s1 -1.9%
O=C(C/C=N/OCc1c(Cl)cccc1Cl)c1cnc(-c2ccccc2)s1 14.6%
Oc1c(C=Nc2cccc3cccnc23)sc2ccccc12 -3.1%
CN(C)c1ccc(C(=O)/C=C/c2ccco2)cc1 38.7%
Fc1ccccc1COc1ccc2ccccc2c1CNc1nn[nH]n1 -1.6%
Cc1cc(C)c2c(N)c3cccc(C)c3nc2n1 5.4%
Cc1cc(C)cc(NC(=S)Nc2ccc3cn[nH]c3c2)c1 21.3%
CCOC(=O)c1cnc2c(C#N)c(C)nn2c1-c1ccccc1 3.5%
Cn1cc(C=O)c2ccccc21 8.2%
CC(C)(C)[C@H]1C=C(C(=O)N2CCN(Cc3ccc4c(c3)OCO4)CC2)O[C@@H](OCc2ccc(CO)cc2)C1 2.7%
COc1ccccc1-c1nc2ccccc2nc1-c1ccccc1OC 2.8%
Cc1cc(N/N=C/c2ccccc2O)nc(-c2ccccc2O)n1 48.2%
CCc1ccc(NC(=S)N2CCCC(C(F)(F)F)C2)cc1 (stereo not given) 13.4%
CCc1ccccc1N1CSC2=C(C#N)C(c3ccccc3F)CC(=O)N2C1 (stereo not given) -5.1%
COCCNC(=O)Cn1nc(C(F)(F)F)cc1C 21.9%
CNc1nc2ccccc2n1N -3.8%
O=C1CC(NCc2ccc3c(c2)OCO3)C(=O)N1CCc1ccccc1 (stereo not given) 1%
COc1cccc(-n2c(Cc3cc(=O)[nH]c(=O)[nH]3)nnc2SCC(=O)N2CCC(C)CC2)c1 3.3%
Cc1[nH]c2ccccc2c1CCNC(=O)c1c(N)no[n+]1[O-] 15.2%
CC(=O)c1cc2cc(O)ccc2o1 1.7%
Cn1ncc(N=Cc2ccccc2O)c1C(=O)Nc1ccccc1 16.9%
CC1(C)Cc2c(ccc3ccccc23)/C(=C/C(=O)N2CCCCC2)N1 -2.6%
CCCCn1c2nc3ccccc3nc2c2c(=N)oc(C)nc21 30.1%
Cc1ccsc1C(=O)OC1CCOC1=O (stereo not given) -9.2%
CC1OC(Nc2ccc(N=Nc3ccccc3)cc2)C(O)C(O)C1O (stereo not given) 8.3%
O=C(Cc1cccs1)NC(c1ccccc1)c1ccccc1 -1.3%
COc1ccccc1/C=N/Nc1nncc2ccccc12 -1.9%
O=C(Nc1nc(-c2ccc(Cl)cc2Cl)cs1)c1ccc(OCC2CCCO2)cc1 (stereo not given) 11.1%
COCCn1c(N)c(S(=O)(=O)c2cccs2)c2nc3ccccc3nc21 4.3%
Clc1cccc(Cl)c1Cn1cnc2c(N3CCCCCC3)ncnc21 14.8%
CCC12CN3CC(CC)(CN(C1)C3c1c(O)ccc3ccccc13)C2=O (stereo not given) 27.9%
COc1ccc(C2C(C#N)=C(N)OC3=C2C(=O)CCC3)cc1OC (stereo not given) -4%
CC(=O)N1CCN(C(=S)c2cccc([N+](=O)[O-])c2)CC1 -0.6%
CCCCNC(=S)N(C)/N=C/c1c(C)[nH]c2ccccc12 9.5%
C/C(CC(=O)Nc1cccc(Cl)c1Cl)=N\NC(=O)c1ccccc1N 3.3%
COc1ccc(NC(=O)N2CCN(S(C)(=O)=O)CC2)cc1OC 14%
O=C(Nc1ccccc1-c1ccccc1)C1CCC1 8.4%
COc1cccc(N=Cc2c[nH][nH]c2=O)c1 16.7%
O=[N+]([O-])c1ccc(O)c(/C=N/Nc2ccccn2)c1 -20.1%
Cc1ccnc(Nc2nc(-c3c(C)nc4sccn34)cs2)c1 19.1%
Oc1c(Br)cc2oc3c(c2c1CNCc1ccccc1)CCCC3 2.3%
Cc1noc(C)c1COC(=O)CNC(=O)c1cccc(F)c1 -11.8%
CC(/C=N/NC(=O)c1cc(-c2ccc(Cl)cc2)nc2ccccc12)=C\c1ccco1 11.8%
Cc1ccc(Sc2nc3c(c(=O)[nH]c(=O)n3C)n2CCc2ccccc2)cc1 18.4%
CCOC(=O)c1c(C)c(C(=O)NCc2cccnc2)c(C)n1C -0.6%
O=C1CSC(c2cccc(Cl)c2Cl)N1c1ccccn1 (stereo not given) 12.3%
CC1CC(C)CN(CC(=O)c2cccs2)C1 (stereo not given) -20.3%
Cc1ccc(C(=O)c2c[nH]cc2-c2ccccc2)cc1 4.1%
CC1(C)CC2CC(C)(CN2C(=O)C23CCC(C)(C(=O)O2)C3(C)C)C1 (stereo not given) 9.1%
CC(C)c1ccc2oc(-c3cc(N)ccc3O)nc2c1 -12.6%
CC(C)(C)CC(C)(C)c1ccc(O)c(CN2CCN(CCC#N)CC2)c1 4.7%
COc1cccc(NC(=O)NC2(C(F)(F)F)Oc3ccccc3O2)c1 48.7%
Cc1ccc(CN2CCN(Cc3cnc(C)[nH]3)CC2CCO)cc1 (stereo not given) 2%
COc1cc(/C=N/NC(=O)CN2CCOCC2)ccc1OCc1ccccc1 -5.3%
CNCC(O)COc1cccc(OC)c1 (stereo not given) 9.8%
CCOC(=O)Nc1ccc(Oc2ccccc2)cc1 4.8%
Nc1ccccc1C(=O)N1CCCC1 8.2%
Cc1ccccc1NC(=S)NCc1ccc(Cl)cc1 9.2%
Nc1nc(NCc2ccco2)nn1-c1ccccc1 2%
CCC(=O)Nc1cc(Cl)ccc1C(=O)O -13.8%
CC(=O)C1=C(C)OC(N)=C(C#N)C1c1ccncc1 (stereo not given) -5.8%
